Experimental data from the supplement of paper PMC10646978.
± gives the standard deviation.

tested on: RAW-Dual (murine macrophage reporter line); test: IRF reporter (Lucia luciferase) activity fold change vs agonist alone; higher = enhanced IRF activity; conditions: modulator concentration 10 µM; agonist: LPS 0.1 ug/mL
How it was run: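 RAW-Dual murine macrophage reporter cells were plated at 50 000 per well in 384-well plates, pin-transferred compound to 10 μM final, and pre-incubated for 1 hour at 37 °C before a PRR agonist was added and the cells incubated overnight. NF-κB activity was read from supernatant SEAP with QUANTI-Blue at 620 nm absorbance, and IRF activity from Lucia luciferase with QUANTI-Luc by luminescence. Each signal was expressed as fold change by dividing by the mean agonist-only control on the same plate. Two replicate plates were averaged, with errors obtained by propagation.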

Structure (SMILES)	IRF reporter
Oc1ccc(OCc2ccccc2)cc1	1.46 ± 0.27
O=C(NCC(O)Cc1ccccc1)Nc1ccc(F)cc1 (stereo not given)	1.28 ± 0.3
CCC(=O)CC(O)(c1ccccc1)C(F)(F)F (stereo not given)	0.953 ± 0.061
COc1ccc(C(C)=NNC(=O)Nc2ccccc2)c(OC)c1	1.26 ± 0.2
NS(=O)(=O)c1ccc(F)cc1	1.24 ± 0.2
Cc1ncsc1C(=O)NC1CCC(F)(F)CC1	1.01 ± 0.057
Cn1c2c(c3ccccc31)CCCC2NC=O (stereo not given)	1.36 ± 0.082
O=C(NN=Cc1cccc(Cl)c1Cl)c1cc(O)cc(O)c1	1.19 ± 0.22
Cc1ccc(OCCOc2ncnc3ccccc23)c(Cl)c1	1 ± 0.12
Cc1ccsc1C(=CCCN1CCC[C@@H](C(=O)O)C1)c1sccc1C	0.961 ± 0.05
CNC(=O)[C@H](Cc1c[nH]c2ccccc12)NC(=O)[C@@H](CC(=O)NO)CC(C)C	1.07 ± 0.12
Clc1cccc(Nc2nc(-c3ccccn3)cs2)c1	0.658 ± 0.2
CN1CCN(CC(O)Cn2c3ccccc3c3ccccc32)CC1.O=C(O)C(=O)O (stereo not given)	1.39 ± 0.19
CCOC(=O)c1c(N2C(=O)C3C4C=CC(O4)C3C2=O)sc2c1CCCC2 (stereo not given)	0.962 ± 0.12
Cc1cc(OC2CN(C(=O)Cc3c[nH]c4ccccc34)C2)cc(=O)n1C1CC1	1.2 ± 0.076
O=C(CSC1CCCCC1)Nc1ccc(Br)cc1	1.06 ± 0.12
CN(C)C/C=C/C(=O)Nc1cc2c(Nc3ccc(F)c(Cl)c3)ncnc2cc1O[C@H]1CCOC1	0.0747 ± 0.015
O=S(=O)(NCCn1ccn2nccc12)c1ccccc1Br	1.14 ± 0.18
CN(C)c1ccc(C=C(C#N)c2nc(-c3cc4ccccc4oc3=O)cs2)cc1	1.36 ± 0.091
N[C@@H](CC(=O)N1CCn2c(nnc2C(F)(F)F)C1)Cc1cc(F)c(F)cc1F	1.05 ± 0.12
